Assay results from the supplement of paper PMC13380429.
Unmarked numbers belong to inactive results.

System: Vero E6 infected with SARS-CoV-2
Test: inhibition of SARS-CoV-2 cytopathic effect; higher = more antiviral protection, active = above 15
Conditions: 8.33 nM; 48 h

Structure (SMILES)	inhibition of SARS-CoV-2 cytopathic effect [%]
Cc1cnc(-c2cnc(NCCNc3ccc(C#N)cn3)nc2-c2ccc(Cl)cc2Cl)[nH]1	3.19
CC1(C)C(=O)N(c2ccc(C#N)c(C(F)(F)F)c2)C(=O)N1CCCCO	0.32
Fc1ccc(C(c2ccc(F)cc2)N2CCN(C/C=C/c3ccccc3)CC2)cc1 [flunarizine]	-0.01
Sc1nc2ccccc2s1 [benzo[d]thiazole-2(3H)-thione]	0.55
O=c1cc(N2CCOCC2)oc2c(-c3cccc4c3sc3ccccc34)cccc12	-0.44
CCCNC(=O)NS(=O)(=O)c1ccc(Cl)cc1 [chlorpropamide]	0.48
Cc1ccc(-c2c(-c3nn(C)c4ncnc(N5CC[C@H](N6CCCCC6)C5)c34)cnn2C)cc1	-0.84
N[C@@H](CSS(=O)(=O)O)C(=O)O [S-sulfo-L-cysteine]	1.82
Nc1sc2c(c1C(=O)c1ccc(Cl)cc1)CCCC2	3.31
COc1cc(C(=O)NCc2ccc(OCCN(C)C)cc2)cc(OC)c1OC [trimethobenzamide]	-1.41
CO[C@H]1O[C@@H]2O[C@@]3(C)CC[C@H]4[C@H](C)CC[C@@H]([C@H]1C)[C@@]24OO3 [artemether]	4.82
COCCCN1CCC(NC(=O)c2cc(Cl)c(N)c3c2OCC3)CC1 [prucalopride]	1.93
Cn1cc([S+](C)[O-])c(=O)c2ccc(F)cc21 (stereo not drawn) [flosequinan]	-0.91
CCc1cc(C(C)=O)c(O)cc1OCCCCCC(C)(C)c1nn[nH]n1	0.23
N[C@@H](C(=O)N[C@@H]1C(=O)N2C(C(=O)O)=C(Cl)CC[C@H]12)c1ccccc1 [loracarbef]	4.02
COCCCOc1ccnc(C[S+]([O-])c2nc3ccccc3[nH]2)c1C (stereo not drawn) [rabeprazole]	-0.31
Nc1nc(O)c2nc(Br)n([C@@H]3O[C@@H]4COP(=O)(O)O[C@H]4[C@H]3O)c2n1 [8-bromo-cGMP]	2.94
CCCC(=O)N1CCCN(c2nc(N)c3cc(OC)c(OC)cc3n2)CC1 [bunazosin]	-1.38
Oc1ccc2c3c1O[C@H]1[C@@H](O)CC[C@@]4(O)[C@@H](C2)N(CC2CCC2)CC[C@]314 [nalbuphine]	0.43
Nc1ccc(S(=O)(=O)Nc2nccs2)cc1 [sulfathiazole]	2.25
CC[C@H](/C=C/[C@@H](C)[C@H]1CC[C@H]2[C@@H]3CC=C4C[C@@H](O)CC[C@]4(C)[C@H]3CC[C@]12C)C(C)C [Stigmasterol (Stigmasterin)]	-0.75
Cc1nn(C)c2c1C(c1cccc(Cl)c1)=NCCN2 [zometapine]	-1.16
CCC1=C(C)CN(C(=O)NCCc2ccc(S(=O)(=O)NC(=O)N[C@H]3CC[C@H](C)CC3)cc2)C1=O [glimepiride]	-2.65
